An excerpt weighted towards active compounds, which were near 12% of everything screened.
HP1b binding inh: HTS for Inhibitors of HP1-beta Chromodomain Interactions with Methylated Histone Tails | Chromobox protein homolog 1 (Homo sapiens), P83916 | AlphaScreen HP1-beta / biotin-H3K9me3 peptide binding | Potency, µM (doses to about 114 µM), without a hit: at the top dose activity change, negative = inhibition, usual class: inhibitors | hit rate 0.56% among 390,000; note: nearly all actives have a fitted effect of over 70% in size
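Compound inhibition of the preformed complex between 50 nM HP1-beta and 50 nM biotinylated H3K9me3 peptide was read by AlphaScreen. Buffer was PBS pH 7.4 with 0.01% Tween-20. Incubations ran 30 min at room temperature, with 10 ug/mL donor/acceptor beads.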
BAZ2B inh: qHTS Assay for Inhibitors of BAZ2B; AlphaScreen BAZ2B-H3K14Ac peptide displacement; Potency, µM (highest dose often 114 µM), inactives show top-dose activity change, negative = inhibition, most hits filed as inhibitors; Bromodomain adjacent to zinc finger domain protein 2B (Homo sapiens), Q9UIF8; hit rate 4.4% among 360,000; note: % is set by controls: 0 for no effect and ±100 for the full control effect; nearly all actives have a fitted effect of over 60% in size
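AlphaScreen displacement: compounds (up to 110uM) incubated 30 min at room temperature with a preformed 50 nM BAZ2B/50 nM biotinylated H3K14Ac peptide complex in PBS pH 7.4 with Tween-20. Donor and acceptor beads at 10 ug/mL final added, 20 min light-protected before reading.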
L3MBTL1 block: qHTS Assay for the Inhibitors of L3MBTL1. Lethal(3)malignant brain tumor-like protein 1 (Homo sapiens), Q9Y468. Potency, µM (doses to about 57.1 µM), for inactives: at the highest dose activity, negative = inhibition, most hits filed as inhibitors. AID 485360, 2010. AlphaScreen L3MBTL1–H3K9me1 peptide binding. hit rate 0.66% among 230,000; note: % is set by controls: 0 for no effect and ±100 for the full control effect; nearly all actives have a fitted effect of over 60% in size
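L3MBTL1 50 nM + b-AHA-H3(1-15)K9me1 75 nM, 30 min RT; compound added, 30 min RT; streptavidin donor/Ni-chelate acceptor beads 10 ug/mL each final, 30 min RT dark; AlphaScreen read.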
G9a block: qHTS Assay for Inhibitors of Histone Lysine Methyltransferase G9a; Potency, µM (doses to about 102 µM), for the others: top-dose activity, negative = inhibition, hits mostly inhibitors; AID 504332, 2011; G9a H3K9 monomethylation, AlphaScreen, 2 h; hit rate 8.8% among 350,000; note: % is set by controls: 0 for no effect and ±100 for the full control effect; nearly all actives have a fitted effect of over 75% in size
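Using a bead-based AlphaScreen, monomethylated H3K9 product from 2 h room-temperature reactions (G9a 20 nM, peptide 500 nM, SAM 20 uM) was detected with 0.5 ug/mL rabbit anti-H3K9me1 antibody.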
JMJD2A Tudor inh: qHTS Assay for Inhibitors of JMJD2A-Tudor Domain; hit rate 4.4% among 390,000; Lysine-specific demethylase 4A (Homo sapiens), O75164; AlphaScreen JMJD2A-Tudor / H3K4me3 peptide binding; AID 504339, 2011; Potency, µM (doses to about 114 µM), for inactives: top-dose activity change, negative = inhibition, actives largely listed as inhibitors; note: % is set by controls: 0 for no effect and ±100 for the full control effect; nearly all actives have a fitted effect of over 50% in size
Sfp PPTase inh: qHTS Assay for Inhibitors of Bacillus subtilis Sfp phosphopantetheinyl transferase (PPTase); 4'-phosphopantetheinyl transferase ffp (Bacillus subtilis), Q9F4F7; Biochemical Sfp PPTase activity, qHTS; Potency, µM, without a hit: largest response in the series, negative = inhibition, hits mostly inhibitors; hit rate 3.5% among 310,000;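 note: the enzyme is Sfp with the accession as filed and its product quenches rhodamine fluorescence; 0% = enzyme reaction without inhibitor and -100% = no enzyme wells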
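Step 1, compound plus 15 nM Sfp-PPTase, 15 min, room temperature. Step 2, add rhodamine-CoA (5 uM) and BHQ-2-YbbR (12.5 uM). Step 3, read 525/598 nm fluorescence at 0 and 30 min.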
An asterisk follows results filed as active; ? = inconclusive; . = not tested or not shown; [ ] = another dose, or the depositor's remark. Calls come from the whole dose curve; as a rule, active = well fitted curve in the direction sought with a large enough effect; inconclusive = small, poorly fitted or top-dose-only effect, or another doubt; inactive = no such curve, though single readings can be large; an effect the other way counts as inactive or inconclusive. Potency is the fitted concentration of half-maximal effect.

SMILES | HP1b binding inh | BAZ2B inh | L3MBTL1 block | G9a block | JMJD2A Tudor inh | Sfp PPTase inh
COCCn1ccc2c(OCC(=O)Nc3cccc(OC)c3)cccc2c1=O | 9% | -10% | . | -3%[59 µM] | -7% | .
Cc1cc(Nc2ccc(N(C)C)cc2)n2ncnc2n1 | 11% | -8% | 0% | 45µM* | -15% | 32%
NCCCCCc1nnc(SCC(=O)c2ccc(Cl)cc2)o1 | 26% | 0% | -6% | 50µM* | -16% | 50µM*
CCCS(=O)(=O)c1ncc(Cl)c(C(=O)Nc2c(C(=O)c3ccccc3)oc3ccccc23)n1 | 54% | 0% | . | 2%[59 µM] | -5% | .
N[C@@]1(C(=O)O)CN[C@@H](C(=O)O)C1 | . | . | . | 29%[59 µM] | . | 22µM*
Cc1cccc(Cc2c(C)nc3nc(SCc4cccc(F)c4)nn3c2C)c1 | 0% | 3% | . | 31%[59 µM] | 6% | .
CCN(Cc1ccccc1)c1ccc(/C=N/NS(=O)(=O)c2cccc([N+](=O)[O-])c2)cc1 | ? | ? | -3% | 10µM* | ? | ?
CC1=N/C(=C\c2ccc([N+](=O)[O-])cc2)C(=O)N1c1cc(Cl)ccc1C | ? | ? | -10% | ? | ? | 56µM*
CC(=O)Nc1ccc(C(=O)CSc2nnnn2C)cc1 | 54% | -1% | . | 9%[59 µM] | 2% | -3%
CO[C@@H]1COC(=O)[C@H](CCSC)NC(=O)C/C=C\[C@@H](C)COC(=O)[C@@H]2CCCN2C(=O)C/C=C\[C@H]1C | . | . | . | . | . | 13%
O=[N+]([O-])c1ccc(Cl)c(S(=O)(=O)Nc2cccc(-c3ccc(N4CCOCC4)nn3)c2)c1 | 9% | -29% | -2% | 50µM* | -16% | .
O=C(Oc1cccc([N+](=O)[O-])c1)c1ccc2c(=O)n3c(nc2c1)CCC3 | -11% | 50µM* | ? | 7%[12.7 µM] | ? | .
Cn1c(SCC(=O)N=Nc2c(O)[nH]c3ccccc23)nc2ccccc21 | . | 10% | -2% | -6% | . | 2%
O=C(NCc1ccccc1)c1cccc(OCC(=O)N2CCN(C(=O)c3ccco3)CC2)c1 | 0% | ? | -6% | 8.9µM* | 40µM* | -6%
CCOC(=O)c1ccc(NC(=O)c2cccc3c2C(=O)N(CC2CCCO2)C3)cc1 (stereo not given) | 34% | -4% | -6% | 5% | ? | -31%
Cn1c(-c2ccc(F)cc2)cnc1SCC(=O)Nc1ccccc1N1CCOCC1 | 18% | ? | -10% | 45µM* | -28% | -4%
N[C@@H]1CCN(O)C1=O | . | . | . | . | . | -28%
Cc1ccc(NC(=O)CN2CCN(c3ccccn3)CC2)c(Cl)c1 | 27% | -5% | . | -47%[59 µM] | -19% | 79µM*
CC(C)(C)NC(=O)C(c1ccco1)N(C(=O)Cn1nnc(-c2ccc(F)cc2)n1)c1cccc(F)c1 (stereo not given) | 4% | 4% | 13% | -4%[59 µM] | -30% | 15%
COc1ccc(CCNc2ncnc3c2nnn3C)cc1 | 44% | 2% | . | -1%[59 µM] | -3% | .
Cc1ccc(-c2ccccc2NC(=O)CS(=O)CC(=O)Nc2ccc(C)c(Cl)c2)o1 (stereo not given) | 1% | -13% | . | 35µM* | -36% | 6%
CC(=O)c1cccc(Nc2nc(-c3ccccc3)nc3ccccc23)c1 | 2% | -1% | 1% | 50µM* | -22% | -25%
COc1ccc(-n2c(C)cc(C(=O)Cn3c(NCCO)nc4ccccc43)c2C)cc1 | ? | 50µM* | -8% | 50µM* | ? | -21%
Nc1nc2c(c(=O)[nH]1)C(c1ccccc1)C1=C(N2)c2ccccc2C1=O (stereo not given) | 2% | ? | . | ? | -6% | ?
Cc1cc(=O)[nH]c(SCC(=O)NNC(=O)Cc2ccccc2)n1 | 17% | -38% | 20% | 36% | -3% | -7%
CN(C)S(=O)(=O)c1cccc(NC(=S)Nc2cccc3cnccc23)c1 | ? | 18% | -17% | . | -35% | 2.5µM*
